Data reported in PubChem BioAssay AID1508600 (Functional Genomics Laboratory (NCATS/FGL), 2020).
Among all 53,000 sequences or so, about 3,700 (7%) were called active. This excerpt belongs to a sample that is enriched for actives. A number with no mark means an inactive call.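 Rule for the calls: active = gene knockdowns whose robust z-score for IL-1 alpha signal is at least 2 or at most -2, so actives lie on both sides; inactive = the rest.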

Assay: Components of the Cytosolic LPS Sensing Pathway: Gene Identification via Genome-wide siRNA Screen
Conditions: RAW264.7 macrophages, IL-1a HTRF, actives lie on both sides, screened at 100 nM (by protocol), cells primed 5 h with Pam3CSK4 first
Description: Non-canonical inflammasome activation by cytosolic LPS is a critical component of the host response to Gram-negative bacterial infection, however we lack a comprehensive understanding of the cellular processes that control this pathway. Here we describe a genome-wide siRNA screen to identify genes regulating the mouse macrophage IL-1 alpha response to cytosolic LPS.
RAW264.7 cells were maintained in complete DMEM media, comprising DMEM with 4.5 g/L glucose, 10% FBS (Gemini Bio-Products, West Sacramento, CA), 2 mM Glutamine (Lonza) and 20 mM HEPES (Lonza), hereafter complete DMEM.
The RNAi screen was conducted in 384-well format using the Ambion Silencer Mouse Genome siRNA Library (#4391425), which consists of three unique, nonoverlapping, nonpooled siRNAs for each of 17,000 gene targets. siRNA reagents ([…]) were stamped into 384-well white flat-bottom microplates (Corning, 3570) using a Velocity11 VPrep liquid handling system (Agilent) integrated into a BioCel robotic platform (Agilent) in columns 1-22, leaving columns 23-24 empty for negative (Ambion, Negative control #1) and positive (mouse Casp4) controls, respectively. The median value of each plate's negative control column was used to normalize sample wells, and the positive control was used to assess transfection efficiency and assay performance.
Lipofectamine RNAiMAX Transfection Reagent ([…]; Invitrogen) was added in […] serum-free, antibiotic-free media to plate wells using a Thermo Scientific Matrix WellMate and Microplate Stacker. Plates were incubated for 45 min at room temperature to allow for the sufficient formation of siRNA-lipid complexes. Cells were seeded at a density of 1x10^4 cells per well in 20 microL media containing 20% (vol/vol) FBS without antibiotics. The final concentration of siRNA in each well was 100 nM. Cells were cultured for 48h at 37 degrees C in 5% CO2 before addition of […] of TLR ligand Pam3CSK4 for 5 hours. The medium was then removed, replaced with […] growth media and cell were transfected with […] of LipidA and TransIT-TKO (Mirus) for 24 hour. At the end of the LipidA treatment, […] of supernatant was transferred to a 384 Greiner Bio-one non-binding low volume plate and […] of IL-1a HTRF reagent (Cisbio, 62MIL1APEH) was added and incubated at room temperature overnight. The plates were read on an EnVision plate reader (PerkinElmer). Cell viability was measured by adding 20ul Cell Titer Glo to the original plate and running a luminescence read on the EnVision. The quantified IL-1a signal for each siRNA gene-targeted well was divided by the median of the negative control wells and multiplied by 100 to achieve a negative control normalized value for each well/siRNA. This normalized value was then used to generate a robust z-score by first taking the log of each value and then by subtracting the median and dividing by the […].

Sequence	z-score
GGAUUUCGAGAUAACUAUGTT against Tbr1	-0.0186
GGACAGUGCCACUUAAACCTT against Tbxa2r	-1
GGCACAAGAUUAUUUAAGUTT against Tmem68	0.362
GCAAGUCAGCUACAACUGUTT against Rnasek	0.0313
GGACAUCUGUGUUAAAUUUTT against Npy1r	-0.47
GGAACAGAAGUCAAGUGGATT against Acsm5	2.69 (active)
GAUGGACAGAAAUCAGGAGTT against Arap1	0.208
GGAAGGUCAAAGUCCUUUATT against Pitpnm2	-0.685
GGAAUGGGAUAGAUUUGUUTT against Ung	2.51 (active)
CCUAUAACAUCCACCUUCATT against Yipf3	-0.508
GGUUCCUAAACAUACUUGUTT against Swi5	0.478
GGCUUCUUUAUGUUUCCUUTT against Usp48	-1.46
GGCAGAACCCACUGAGAAATT against Pakap	-0.349
GGUGCUUGAUUUUGUGCAGTT against Psmd13	-0.00516
GCAGUUGGCAGGCUAAAAATT against Mff	1.98
GCCACACUUAAGUCAGACCTT against Tprn	0.597
GGCAUUCACCAUACAAUGATT against Ufm1	0.687
GGCAUCUUUCAUAAAACCGTT against Atad3aos	-0.622
GGCUGGGAAAAAAAAAGAATT against Ifi205	0.704
CCUAGACAAAGUUUCAAACTT against Xrcc4	-0.662
GCUUAUAAAAGACUUACUGTT against Sec24b	0.414
GGCACAGUUCUGGAAGAUGTT against Qtrt1	-1.02

Sequence	z-score
GGAAGCAGGGCAGCUUAUUTT against Hbq1a	-2.22 (active)
GGACGAGUGCCUGUUUUCATT against Med8	4.09 (active)
GGGUUUCAGAACUGAGUUATT against Saa1	-0.28
GGUCUCUGUCUCCAAGAAATT against Fam53c	-1.69
GGACCUCCUCCCAAAGAUATT against Snrpb	-2.83 (active)
GCACUAGCAGGAUUCAUUGTT against Gabrb2	-1.25
GGAGCUUAAAGUGAGCGGCTT against Lage3	-0.859
CGCGAUUCAGCUCAUUCUCTT against Slitrk1	0.83
GGUAGUUGUGCCAGAAAAATT against Garre1	0.0675
GGAAGAGGCCAGCUAUAACTT against Dcaf1	-2.51 (active)
GCAGAGAUACCUAUCAAAGTT against Angptl4	1.16
GCCUCGAGAUAUUCUUUGUTT against Snrnp200	-2.07 (active)
CGAAAAUCUUCUGGCUCACTT against Llgl2	-0.922
GGUAUUUGGAGUACCCUUUTT against Arhgap11a	0.196
GGCCAGUGUAUUUGACCUGTT against Slc22a18	-1.24
GGUUCACCUGGAUUCUGCATT against Clasrp	-2.1 (active)
GGCUAUCCAGAGAUACGUGTT against Snrnp25	-0.571
CUAGAUGCACAGAAUAGCATT against Prm1	-1.83
GCUAAUCUAUCCGUGUCCUTT against B3gnt3	-0.522
CCUAAGGUACCAUUUUAAATT against Clp1	0.225
GGAUUUAGCCAAUCAAUCUTT against Cdc14b	-0.872
CCUCAGCAAAUAUAUGGCATT against Ccdc7b	0.0117

Sequence	z-score
GCGCAGGAUGAGAAGUUCUTT against Slc43a3	3 (active)
GGGACAAUUGGAAAGGCGATT against Wdr55	0.507
CCACAUCUCAUGUGAAACCTT against Olfr517	-0.927
GGAGUUUGGGAACACUUUGTT against Apoc1	0.617
GGACUGACUCUUUUUUAACTT against Uba3	-0.697
GGAAAAGGAGGAGAGUUAUTT against Nkapl	0.153
CGAUUCCAACAAGAAAGUGTT against Togaram2	0.649
GGUAACCUGAUGGCUGAAATT against Zfp692	2.79 (active)
GGACAGAUACGUUAUCAAGTT against Il3	1.31
GGUUAUAAAACUAUGGAACTT against Map2k5	0.133
CCUGACGAUUGAGUAUCAUTT against Tubgcp4	-0.267
GGAAGAAGCAACCACAUUCTT against Evl	0.898
GCCAGCGUACUCUUUUUAUTT against Ocln	-0.694
GAGAAAGAUAAUUACCUGGTT against Tnfrsf22	0.552
GUCUGCAUCACCUUCACCATT against Lhb	-0.301
GCAUUGUGAGACUAACGUGTT against Dusp7	1.08
GGAGACUGACAAGAAAAUUTT against Gm16367	-0.967
GGUAUUCGAAGCAUACAAUTT against Pdha2	3.47 (active)
GCUGCUGGAAACUAGACUGTT against Cyp2b13	-1.71
GGGCUUCAACACUGAGAAGTT against Arl4d	-1.04
GGUGUACCAGAAUGAGAAGTT against Akr1b3	0.611
GGAUUCUAGGAGAGAAUCATT against Cplx3	0.897

Sequence	z-score
CCUUGUUCCCGAAAUACCGTT against Krr1	-0.471
GCCAGGAUACUAAGUGUUUTT against Jpt2	1.05
CCAUAAGUUUGAAGAAUCCTT against Glg1	1.45
CCACUUUCAGAAACAUUACTT against A2ml1	-1.01
CCAAAGGGAAGAGUUAUGCTT against Tmem126b	2.34 (active)
GGAAAAAGCGGAAAUUCAGTT against Pgbd5	-0.276
GGACAAACAAGUGAAAUACTT against Morf4l1	0.209
GGCUUCCUACCUAAGGCUUTT against Bora	-0.924
GGAUUUCCUGUUCUUUCUATT against Prmt5	0.168
GGUUGGUUUGGAGAAGGCATT against Krt35	2.91 (active)
GCGUGUUGUGAUGUCACCUTT against Cisd1	-0.0193
CCAGAUAGGUAAAAAACAATT against Acta2	-0.562
GCUACUAUUGUGUUCUGAATT against Drd1	2.24 (active)
GGAGAUGCUCAUUUUGAUUTT against Mmp8	1.76
GGAGUUCACUGUGCUGAUGTT against Ppbp	-0.536
GCUAACACAACGAGAGAAGTT against Ushbp1	-2.39 (active)
GGCAGAGACCACUAAUACCTT against Tmem131l	-0.881
GGAAAAGCUCAAUGUCCUCTT against Tex13b	-0.141
GGAGUCACCAGACUUGUGUTT against Svs3b	0.637
GGAACAAUUGAUAAGACGATT against Guf1	0.237
GGAAUCAAAGGUCAAGCCATT against Rnf181	2.17 (active)
GGAGAACACAGGUGGACUUTT against Ppy	0.125

Sequence	z-score
GCUUCAUCGAACAAGUCGCTT against Pcbd1	0.715
GCAAUAAUCGUUCUCAAAATT against Prkab1	1.5
GCGAUUUGUGGUUCUCAUATT against Rnf103	-0.559
GCCACAUCCUAUGUGAUGATT against Olfr1349	-0.647
GCUGCUAUGACCUAUGGCATT against Sptlc2	-0.543
GGGUGGAGAAAUUUUAAUGTT against Dse	-0.22
GGACUUCACAAUCUCUUUCTT against Hck	-0.11
GGGAAUUAUGGGCUUACCGTT against 4931414P19Rik	-0.414
GGGCACCUAUUCAGAUACCTT against Map2	0.685
CCCUCCUAUUAGCGCAUUUTT against Osbpl2	-0.239
GUGGAAAACAAGUGGCGGUTT against Cox7c	0.241
GCCUAAAAACUCUAAAUCUTT against Mmut	-0.0189
GGGACUUAUGUCCAGGAAGTT against Agap3	-1.09
GGCACCUUAAUGCUGACUUTT against Sdc4	-0.694
GUUCCCUGCCUGGCAGAAUTT against Foxd2	3.8 (active)
GGGAUUCUCCAAAAGGAAGTT against Arhgap6	0.856
GGAAAGAGAAAAACAACCATT against Cngb3	-0.522
GCCACAACCACCUGAACUUTT against Amigo1	-0.854
GCGAGAUGCCAACAAACUGTT against Pacs1	0.678
GGCAAAGAGUGGUAAGAGUTT against Olfr1166	-2.72 (active)
